Sampled rows, rich in hits. Any-hit rate of the full collection: about 4.1%.
ssDAF12 agonist – S. stercoralis DAF-12 activation, primary screen | HEK293 ssDAF-12/GRIP1 lit1-tk-luc reporter, luminescence; % of 3 µM dafachronic acid response | activation, % at 6.8 µM | hit rate 1% among 370,000 | AID 652126;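 active = activation above the mean over all tested compounds plus 3 SD, cut at about 0.9% in these data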;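 note: 0% = DMSO-only wells and 100% = 3 µM delta7-dafachronic acid wells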
DAX1 inh-1 – inhibitors of DAX1 repression of SF-1 activated StAR promoter | HEK293T StAR-luciferase reporter, SF-1/DAX-1 repression relief | inhibition, % at 6.8 µM | hit rate 1.1% among 370,000;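 active = inhibition above the mean over all tested compounds plus 3 SD, cut at about 3.6% in these data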;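 note: 0% = DAX-1 cells with DMSO and 100% = cells lacking DAX-1 with DMSO; higher inhibition means more luminescence from relief of DAX-1 repression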
hcDAF-12 act – activators of H. contortus DAF-12 nuclear receptor; HEK293 hcDAF-12 lit1-tk-luc reporter, luminescence; 0% DMSO, 100% Δ7-dafachronic acid; hit rate 1.4% among 370,000; activation, % at 6.8 µM;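 active = activation above the mean of all tested compounds plus 3 SD, cut at about 5.5% in these data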;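 note: 100% = response to 3 µM Δ7-dafachronic acid high control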
hgDAF12 agonist – activates the H. glycines DAF-12 receptor ligand-binding domain; HEK293 GAL4-hgDAF12 UAS-luciferase reporter, agonist luminescence; normalized to butyrate control; activation, % at 6.8 µM; hit rate 1.8% among 370,000; AID 687014;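 active = activation above a cutoff set at the mean of all screened compounds plus 3 SD, cut at about 10% in these data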;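 note: 0% = DMSO wells and 100% = sodium butyrate wells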
DAX1 inh-2 – inhibits human nuclear receptor DAX1 | P51843 | HEK293 Gal4-DAX1 luciferase reporter, luminescence | inhibition, % at 6.75 µM | hit rate 0.99% among 340,000;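 active = inhibition above the mean over all tested compounds plus 3 SD, cut at about 4.2% in these data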;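 note: 0% = DAX1-transfected cells with DMSO and 100% = empty-vector control cells with DMSO; inhibition shows as a rise in luminescence from relieved DAX1 repression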
Target sequence (P51843 207-470 limits assumed): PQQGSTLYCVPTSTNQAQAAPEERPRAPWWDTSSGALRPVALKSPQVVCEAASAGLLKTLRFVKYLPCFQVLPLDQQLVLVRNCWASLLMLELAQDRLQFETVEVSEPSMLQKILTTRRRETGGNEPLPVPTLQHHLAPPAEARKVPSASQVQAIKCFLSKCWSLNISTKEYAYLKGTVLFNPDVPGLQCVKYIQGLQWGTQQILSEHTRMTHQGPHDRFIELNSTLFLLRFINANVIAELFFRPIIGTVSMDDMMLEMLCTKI
DAX1 inh confirm – NR0B1 (human) inhibition, confirmation; shares compounds with DAX1 inh-1; HEK293T StAR-promoter luciferase reporter, SF-1/DAX-1 repression; inhibition, % at 6.8 µM; hit rate 87% among 2,400; AID 652134;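 active = inhibition above the average of every tested compound plus 3 SD, cut at about 3.8% in these data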;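 note: 0% = DAX-1 cells with DMSO and 100% = no DAX-1 control cells with DMSO; active compounds raise luminescence by relieving repression of the StAR reporter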
Target sequence (P51843 whole entry, looked up): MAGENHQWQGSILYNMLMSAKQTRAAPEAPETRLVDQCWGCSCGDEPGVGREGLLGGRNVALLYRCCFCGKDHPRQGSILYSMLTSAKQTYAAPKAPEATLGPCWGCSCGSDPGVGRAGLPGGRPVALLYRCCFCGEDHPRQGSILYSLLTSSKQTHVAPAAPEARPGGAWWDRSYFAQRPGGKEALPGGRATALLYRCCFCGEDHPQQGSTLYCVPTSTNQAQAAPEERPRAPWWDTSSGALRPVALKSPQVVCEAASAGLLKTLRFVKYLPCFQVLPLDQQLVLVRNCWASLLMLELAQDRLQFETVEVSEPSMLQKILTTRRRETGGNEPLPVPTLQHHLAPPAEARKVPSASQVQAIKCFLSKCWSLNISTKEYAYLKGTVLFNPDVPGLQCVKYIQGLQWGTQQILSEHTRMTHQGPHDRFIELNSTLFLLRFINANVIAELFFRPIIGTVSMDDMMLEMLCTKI
SF1 AF2mut Luc – counter-screen for DAX1 inhibitors: nonselective inhibitors with SF-1 AF2 mutant | inhibition, % at 6.8 µM | shares compounds with DAX1 inh-1 | hit rate 78% among 2,400 | HEK293 StAR-luciferase, luminescence;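 active = inhibition above the mean of all tested compounds plus 3 SD, cut at about 3% in these data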;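 note: 0% = DAX-1 transfected cells with DMSO and 100% = cells without DAX-1 with DMSO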
Starred values were filed as active, the others as inactive.

How did N#Cc1ccc(C(=O)Nc2cccc3ncccc23)c(F)c1 do in these assays?
ssDAF12 agonist: -1.8; DAX1 inh-1: -0.6; hcDAF-12 act: -1.0; hgDAF12 agonist: 1.2; DAX1 inh-2: -1.7

How did Cc1ccc(-c2nc3ccc(Cl)cn3c2CC2CCCCC2)cc1 do in these assays?
ssDAF12 agonist: 0.5; DAX1 inh-1: 4.8*; hcDAF-12 act: 7.1*; hgDAF12 agonist: 12.6*; DAX1 inh confirm: 8.5*; SF1 AF2mut Luc: 5.5*

How did OC[C@H]1O[C@@H](c2nc(-c3ccc(Br)cc3)no2)C[C@@H]1O do in these assays?
ssDAF12 agonist: -0.2; DAX1 inh-1: 4.8*; hcDAF-12 act: 5.8*; hgDAF12 agonist: 11.6*; DAX1 inh confirm: 6.0*; SF1 AF2mut Luc: 4.9*

Results for COC(=O)c1ccccc1NC(=O)N1CCc2ccc(NC(=O)c3ccccn3)cc2C1 ?
ssDAF12 agonist: -0.1; DAX1 inh-1: 5.1*; hcDAF-12 act: 0.8; hgDAF12 agonist: 6.9; DAX1 inh-2: 0.9; DAX1 inh confirm: -3.5; SF1 AF2mut Luc: -3.4

What do the screens show for `CCCCNC(=O)C1CCCN1C(=O)Nc1cc(Cl)cc(Cl)c1` (centres undefined)?
ssDAF12 agonist: 0.7; DAX1 inh-1: 1.2; hcDAF-12 act: -1.8; hgDAF12 agonist: 0.4

How did O=C(NC1CCCCC1)C(=O)c1c[nH]c2ccccc12 do in these assays?
ssDAF12 agonist: -0.6; DAX1 inh-1: 6.5*; hcDAF-12 act: 2.2; hgDAF12 agonist: 10.3; DAX1 inh-2: 2.3; DAX1 inh confirm: 8.5*; SF1 AF2mut Luc: 5.5*

How did O=C1c2ccccc2C(c2nnnn2Cc2ccccc2)N1CCOc1ccccc1 (centres undefined) do in these assays?
ssDAF12 agonist: 0.3; DAX1 inh-1: 7.2*; hcDAF-12 act: 8.2*; hgDAF12 agonist: 18.9*; DAX1 inh confirm: 6.5*; SF1 AF2mut Luc: 4.1*

Results for Cc1nc2ccc(NC(=O)Cc3ccccc3F)cc2s1 ?
ssDAF12 agonist: 0.5; DAX1 inh-1: 5.3*; hcDAF-12 act: 3.7; hgDAF12 agonist: 8.8; DAX1 inh-2: 1.6; DAX1 inh confirm: 10.6*; SF1 AF2mut Luc: 6.9*

What do the screens show for `Cc1cc(C(=O)COC(=O)Cc2c(F)cccc2Cl)c(C)n1C`?
ssDAF12 agonist: -0.2; DAX1 inh-1: 5.0*; hcDAF-12 act: 4.9; hgDAF12 agonist: 10.0; DAX1 inh-2: 2.5; DAX1 inh confirm: 5.8*; SF1 AF2mut Luc: 3.2*

Results for COc1cccc(-c2csc(NC(=O)C3CC3)n2)c1 ?
ssDAF12 agonist: -1.5; DAX1 inh-1: 5.2*; hcDAF-12 act: 5.2; hgDAF12 agonist: 11.9*; DAX1 inh-2: 1.8; DAX1 inh confirm: 7.0*; SF1 AF2mut Luc: 5.8*

Results for CN(C)CCCN(C(=O)c1ccc2ccccc2c1)c1nc2cc3c(cc2s1)OCO3 ?
ssDAF12 agonist: -0.9; DAX1 inh-1: 3.4; hcDAF-12 act: -2.2; hgDAF12 agonist: 0.0; DAX1 inh-2: 0.3

How did CCOC(=O)COC(=O)c1ccc(O)cc1 do in these assays?
ssDAF12 agonist: -1.3; DAX1 inh-1: 0.1; hcDAF-12 act: 1.9; hgDAF12 agonist: -0.3; DAX1 inh-2: -0.2

What do the screens show for `O=C(Nc1ccc2c(c1)OCO2)c1ccccn1`?
ssDAF12 agonist: 0.2; DAX1 inh-1: 8.8*; hcDAF-12 act: 1.8; hgDAF12 agonist: 11.4*; DAX1 inh-2: 0.7; DAX1 inh confirm: 9.9*; SF1 AF2mut Luc: 7.1*

How did COCCCNC(=O)C[C@H]1C[C@H](C(=O)N2CCOCC2)[C@@]2(CCC3CCCC3)c3[nH]c4cc(-c5ccco5)ccc4c3CCN2C1=O do in these assays?
ssDAF12 agonist: -1.3; DAX1 inh-1: 5.8*; hcDAF-12 act: 0.4; hgDAF12 agonist: -2.3; DAX1 inh-2: -1.3; DAX1 inh confirm: 0.5; SF1 AF2mut Luc: 0.6

How did O=C(O)CN1C(=O)CSc2ccccc21 do in these assays?
ssDAF12 agonist: -0.8; DAX1 inh-1: 0.1; hcDAF-12 act: -0.4; hgDAF12 agonist: 1.7; DAX1 inh-2: 0.4

Results for O=C(NC1CCCCC1)C(c1ccc(-c2ccccc2)cc1)n1c(=O)c(-c2ccco2)nc2ccccc21 (centres undefined) ?
ssDAF12 agonist: 0.3; DAX1 inh-1: 4.8*; hcDAF-12 act: 0.9; hgDAF12 agonist: 4.4; DAX1 inh confirm: -1.0; SF1 AF2mut Luc: -1.4

How did CCOc1cccc2cc(-c3csc(NC(=O)CCC(=O)NCCN4CCCCC4C)n3)c(=O)oc12 (centres undefined) do in these assays?
ssDAF12 agonist: 0.7; DAX1 inh-1: 6.5*; hcDAF-12 act: 5.4; hgDAF12 agonist: 23.4*; DAX1 inh-2: 2.6; DAX1 inh confirm: 13.8*; SF1 AF2mut Luc: 7.0*

How did COc1ccc(/C=N/Nc2ncccc2[N+](=O)[O-])c(OC)c1 do in these assays?
ssDAF12 agonist: -0.2; DAX1 inh-1: 5.0*; hcDAF-12 act: 5.2; hgDAF12 agonist: 8.9; DAX1 inh-2: -3.8; DAX1 inh confirm: 15.4*; SF1 AF2mut Luc: 8.9*

Results for COc1ccc(-c2ccc(SCc3ccccn3)nn2)cc1OC ?
ssDAF12 agonist: -0.2; DAX1 inh-1: 0.0; hcDAF-12 act: 0.2; hgDAF12 agonist: 1.3; DAX1 inh-2: -1.7

Results for CCN1CCN(c2ccc(NC(=O)c3cc4ccccc4cc3OC)cc2C)CC1 ?
ssDAF12 agonist: -1.0; DAX1 inh-1: 5.1*; hcDAF-12 act: -0.3; hgDAF12 agonist: 11.3*; DAX1 inh-2: 1.4; DAX1 inh confirm: 7.0*; SF1 AF2mut Luc: 3.1*

How did O=S1(=O)c2ccc(Br)cc2OC[C@H](Cc2ccccc2)N1Cc1cn(CCC2OCCO2)nn1 do in these assays?
ssDAF12 agonist: -1.5; DAX1 inh-1: -1.4; hcDAF-12 act: -3.3; hgDAF12 agonist: 2.3

How did O=C(NCCS(=O)(=O)NCCc1ccccc1)c1ccccc1 do in these assays?
ssDAF12 agonist: -0.3; DAX1 inh-1: 4.7*; hcDAF-12 act: 1.1; hgDAF12 agonist: 2.8; DAX1 inh-2: 0.6; DAX1 inh confirm: 3.0; SF1 AF2mut Luc: 1.2

Results for Cc1ccsc1C(=O)NNC(=O)C1CCCCC1C(=O)O (centres undefined) ?
ssDAF12 agonist: 0.8; DAX1 inh-1: 6.2*; hcDAF-12 act: 4.7; hgDAF12 agonist: 15.6*; DAX1 inh-2: 1.5; DAX1 inh confirm: 4.0*; SF1 AF2mut Luc: 1.5

What do the screens show for `Cc1cc(C(=O)NNC(=O)c2cccc(Cl)c2)no1`?
ssDAF12 agonist: -0.9; DAX1 inh-1: 0.2; hcDAF-12 act: 0.1; hgDAF12 agonist: 0.9

What do the screens show for `O=S(=O)(c1ccc(Cl)s1)N1CCC(c2nc3ccccc3o2)CC1`?
ssDAF12 agonist: -1.0; DAX1 inh-1: -1.1; hcDAF-12 act: -3.4; hgDAF12 agonist: -3.5

What do the screens show for `CCCCNC(=O)c1cc(-c2ccc3c(c2)OCO3)on1`?
ssDAF12 agonist: 0.0; DAX1 inh-1: 0.8; hcDAF-12 act: 2.8; hgDAF12 agonist: 2.4; DAX1 inh-2: 2.8

High-throughput results from PubChem.
